PubChem BioAssay
Calls of active or inactive are those of the source.

How the values were obtained:
[1] = compound effects on lung adenocarcinoma cell viability – A549, calcein-AM fluorescence, 48 h, basal, profiling panel (AID 1162); conditions: higher = more signal; further: test concentration not given here
[2] = compound effects on differentiated 3T3-L1 adipocyte viability – cell-based, 3T3-L1 adipocytes, calcein-AM fluorescence, 48 h, basal, profiling panel (AID 1163); conditions: 3T3-L1 adipocytes viability, higher = more signal; further: test concentration not given here
[3] = compound effects on hepatocellular carcinoma cell viability – HepG2, calcein-AM fluorescence, 48 h, basal, profiling panel (AID 1164); conditions: higher = more signal; further: test concentration not given here
[4] = compound effects on multiple myeloma cell viability – MM1S, calcein-AM fluorescence, 48 h, basal, profiling panel (AID 1165); conditions: higher = more signal; further: test concentration not given here
[5] = calcein-AM signal in unstimulated myeloma cells – cell-based, calcein-AM fluorescence, 48 h, PK04 Diversity Set, profiling panel (AID 1166); conditions: RPMI8226 myeloma viability, higher = more signal;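 further: cells grown under basal conditions without added stimulus; test concentration not given here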
[6] = JC-1 mitochondrial signal, unstimulated HepG2 cells – cell-based, JC-1 fluorescence, 24 h, 100 nL compound, profiling panel (AID 1167); conditions: HepG2 mitochondrial potential, higher = more signal; further: test concentration not given here
[7] = JC-1 mitochondrial signal, unstimulated adipocytes – cell-based, JC-1 fluorescence, 3T3-L1 adipocytes, 24 h, 100 nL compound, profiling panel (AID 1168); conditions: JC-1 mitochondrial fluorescence, higher = more signal, called active from +8 up or from −8 down; further: test concentration not given here
[8] = JC-1 mitochondrial signal, unstimulated myeloma cells – cell-based, JC-1 fluorescence, RPMI8226, 24 h, 100 nL compound, profiling panel (AID 1169); conditions: JC-1 mitochondrial potential fluorescence, higher = more signal; further: test concentration not given here
[9] = JC-1 mitochondrial signal, unstimulated MM1S myeloma – cell-based, JC-1 fluorescence, 24 h, 100 nL compound, profiling panel (AID 1170); conditions: MM1S mitochondrial potential, higher = more signal; further: test concentration not given here
[10] = resazurin metabolic signal in A549 cells – cell-based, resazurin fluorescence, 24 h, PK04 Diversity Set, profiling panel (AID 1171); conditions: A549 viability, higher = more signal, called active from +8 up or from −8 down; further: test concentration not given here
[11] = resazurin metabolic signal in HepG2 cells – cell-based, resazurin fluorescence, 24 h, PK04 Diversity Set, profiling panel (AID 1172); conditions: HepG2 viability, higher = more signal; further: test concentration not given here
[12] = budding yeast growth changes without added modifier – OD600, strain BY4716, 24 h, basal condition, primary screen (AID 1173); conditions: S. cerevisiae BY4716 growth, OD600, 24 h; higher = more signal, called active from +8 up or from −8 down
[13] = viability profiling in MM1S myeloma cells – cell-based, resazurin fluorescence, basal, 24 h, PK04 Diversity Set, profiling panel (AID 1174); conditions: higher = more signal, called active from +8 up or from −8 down; further: test concentration not given here
[14] = target: Dihydroorotate dehydrogenase (quinone), mitochondrial (Plasmodium falciparum (isolate 3D7)) (UniProt Q08210); assay: inhibition of P. falciparum DHODH – biochemical, C-terminal His tag, absorbance 600 nm, primary screen (AID 1175); conditions: PfDHODH enzyme, DCIP absorbance 600 nm; higher = more signal, called active from +8 up or from −8 down;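 further: recombinant parasite enzyme with a five histidine tag at its C terminus; test concentration not given here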
[15] = growth modulation of vineyard yeast isolate – strain RM11-1a, OD600, basal, 24 h, primary screen (AID 1177);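 further: cultures grown under basal conditions with no added stressor; test concentration not given here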; conditions: S. cerevisiae RM11-1a growth, OD600, 24 h; higher = more signal, called active from +8 up or from −8 down
[16] = growth of efflux-deficient E. coli DRC39 – strain DRC39, OD650, 24 h, E. coli filamentation inducers, primary screen (AID 1178);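 further: growth measured as culture turbidity by optical density at 650 nm; test concentration not given here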; conditions: E. coli DRC39 acrAB, higher = more signal, called active from +8 up or from −8 down
[17] = growth of efflux-deficient E. coli DRC39 – strain DRC39, OD650, 48 h, E. coli filamentation inducers, primary screen (AID 1179);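 further: screen aims at cell division blockers that make cells filament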; conditions: E. coli DRC39 delta-acrAB growth, higher = more signal, called active from +8 up or from −8 down
[18] = viability profiling in RPMI8226 myeloma cells – cell-based, resazurin fluorescence, basal, 24 h, PK04 Diversity Set, profiling panel (AID 1180); conditions: higher = more signal;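 further: RPMI8826 multiple myeloma cell line at 5000 cells per well; test concentration not given here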
[19] = target: E3 ubiquitin-protein ligase XIAP (Homo sapiens) (UniProt P98170); assay: small molecules binding XIAP protein – biophysical, small-molecule microarray, fluorescence 635 nm, primary screen (AID 1181); conditions: higher = more signal;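 further: score merges 667 nm emission and signal to noise over triplicate slides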
E3 ubiquitin-protein ligase XIAP (Homo sapiens), sequence (P98170 whole entry, looked up): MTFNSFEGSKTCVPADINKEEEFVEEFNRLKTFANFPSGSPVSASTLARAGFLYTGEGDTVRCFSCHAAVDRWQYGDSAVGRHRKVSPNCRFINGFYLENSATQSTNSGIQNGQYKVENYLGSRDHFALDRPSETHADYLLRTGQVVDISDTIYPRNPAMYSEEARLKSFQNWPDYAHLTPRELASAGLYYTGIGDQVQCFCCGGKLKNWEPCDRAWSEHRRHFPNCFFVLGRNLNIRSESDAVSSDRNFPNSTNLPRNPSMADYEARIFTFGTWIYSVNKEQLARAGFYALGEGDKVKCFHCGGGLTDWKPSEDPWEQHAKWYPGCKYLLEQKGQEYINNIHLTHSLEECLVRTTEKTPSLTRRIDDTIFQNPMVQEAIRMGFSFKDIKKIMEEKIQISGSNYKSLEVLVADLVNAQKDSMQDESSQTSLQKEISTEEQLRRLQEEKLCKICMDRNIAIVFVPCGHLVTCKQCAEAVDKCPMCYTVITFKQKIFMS

Dihydroorotate dehydrogenase (quinone), mitochondrial (Plasmodium falciparum (isolate 3D7)), sequence (Q08210 whole entry, looked up): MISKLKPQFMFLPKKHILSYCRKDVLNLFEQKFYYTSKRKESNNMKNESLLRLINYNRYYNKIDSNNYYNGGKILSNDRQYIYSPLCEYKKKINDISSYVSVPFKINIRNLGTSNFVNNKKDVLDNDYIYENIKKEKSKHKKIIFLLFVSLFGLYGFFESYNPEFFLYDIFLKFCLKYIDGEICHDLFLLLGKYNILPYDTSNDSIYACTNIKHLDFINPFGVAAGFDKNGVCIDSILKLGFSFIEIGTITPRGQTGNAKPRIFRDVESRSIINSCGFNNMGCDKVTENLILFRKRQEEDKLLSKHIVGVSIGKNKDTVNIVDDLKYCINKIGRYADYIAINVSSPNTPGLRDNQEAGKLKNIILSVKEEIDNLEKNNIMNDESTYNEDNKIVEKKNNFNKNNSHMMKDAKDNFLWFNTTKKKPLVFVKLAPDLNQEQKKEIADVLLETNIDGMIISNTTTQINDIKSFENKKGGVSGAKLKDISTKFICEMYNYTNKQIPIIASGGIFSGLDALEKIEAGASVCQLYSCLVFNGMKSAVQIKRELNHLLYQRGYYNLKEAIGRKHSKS

Row | Structure (SMILES) | z-score [1] | z-score [2] | z-score [3] | z-score [4] | z-score [5] | z-score [6] | z-score [7] | z-score [8] | z-score [9] | z-score [10] | z-score [11] | z-score [12] | z-score [13] | composite z-score [14] | z-score [15] | z-score [16] | z-score [17] | z-score [18] | composite z-score [19]
1 | O=C(O)[C@@H]1Cc2c([nH]c3ccccc23)[C@@H](c2ccccc2)N1 | 0.0265 | 1.21 | -0.55 | 0.424 | 0.519 | 0.516 | -0.284 (inactive) | -0.122 | 0.0857 | 0.216 (inactive) | 0.326 | -0.949 (inactive) | 1.14 (inactive) | -0.36 (inactive) | -0.19 (inactive) | -0.266 (inactive) | 0.0747 (inactive) | 0.724 | -0.127
2 | C=CCC(OC(C)=O)[C@@H]1[C@@H](N(Cc2cc3ccccc3o2)C(=O)Cc2ccc(F)cc2)c2cc(OCCCO)ccc2N1C(=O)c1ccc(-c2ccccc2)cc1 (stereo partly specified) | 1.79 | 0.0893 | 1.01 | 0.661 | 0.708 | 2.84 | 0.756 (inactive) | 0.602 | 0.0416 | 1.18 (inactive) | 1.13 | -0.588 (inactive) | -0.518 (inactive) | -0.177 (inactive) | -0.157 (inactive) | 1.17 (inactive) | 0.845 (inactive) | 0.673 | -0.332
3 | C=CC[C@@]12N=C(c3ccc(OCCCO)cc3)O[C@@H]1c1ccccc1CN(Cc1ccccc1)C2=O | -0.843 | 2.38 | -1.92 | -3.46 | -4.51 | 0.0441 | -0.218 (inactive) | -1.36 | -1.45 | -1.9 (inactive) | -0.806 | -0.251 (inactive) | -3.75 (inactive) | 1.27 (inactive) | 1.77 (inactive) | 1.4 (inactive) | 0.485 (inactive) | -3.21 | -0.0473
4 | CO[C@@H]1COC(=O)[C@H](C)NC(=O)CC=C[C@@H](C)[C@H](NS(=O)(=O)c2ccc(C)cc2)COC(=O)CC=C[C@@H]1C | 0.286 | 0.624 | 0.129 | 0.287 | -0.0803 | 0.596 | 0.523 (inactive) | -0.296 | 0.203 | 0.589 (inactive) | 0.825 | -0.364 (inactive) | 0.507 (inactive) | 0.605 (inactive) | 0.655 (inactive) | 0.798 (inactive) | 0.547 (inactive) | 0.271 | -0.0835
5 | CO[C@@H]1COC(=O)[C@H](COCc2ccccc2)NC(=O)CC=C[C@@H](C)[C@H](OC)COC(=O)[C@H](COCc2ccccc2)NC(=O)CC=C[C@H]1C | 0.404 | 0.67 | -0.0841 | 0.0234 | 0.711 | 0.849 | 1 (inactive) | 0.525 | 0.178 | 0.296 (inactive) | 0.784 | -0.173 (inactive) | 1.28 (inactive) | 0.946 (inactive) | 0.371 (inactive) | 2.23 (inactive) | -0.0924 (inactive) | 0.415 | 0.378
6 | COCCOC(=O)N1C(=O)[C@@]2(c3ccccc31)[C@H](C(=O)N1CCc3cc(OC)c(OC)cc3C1)[C@H]1C(=O)O[C@H](c3ccccc3)[C@H](c3ccccc3)N1[C@@H]2c1ccccc1OCCO | 1.57 | 1.3 | -0.478 | -1.2 | -0.222 | 1.24 | 0.407 (inactive) | -0.181 | -0.238 | 0.725 (inactive) | 0.223 | 1.03 (inactive) | -0.517 (inactive) | -1.85 (inactive) | -0.446 (inactive) | 0.659 (inactive) | 1.31 (inactive) | 0.673 | -0.042
7 | CC(C)[Si]1(C(C)C)O[C@@H](c2ccccc2)c2cc(C3CC3)nc(-c3ccc(Oc4ccccc4)cc3)c21 | -0.654 | 1.31 | 0.0626 | -0.964 | 0.391 | 0.484 | 0.924 (inactive) | 0.38 | 0.484 | 1.6 (inactive) | 1.08 | -0.225 (inactive) | 1.35 (inactive) | 0.967 (inactive) | 1.15 (inactive) | 1.3 (inactive) | 0.734 (inactive) | 0.688 | -0.267
8 | C[N+](C)(C)CCCC[C@@H]1NC(=O)[C@H]2C[C@@H](C(=O)NCc3ccc(F)cc3)[C@@H](c3cccc(OCCO)c3)N2C1=O | 0.191 | 1.01 | -0.676 | -1.04 | 0.366 | 1.79 | 1.06 (inactive) | -0.397 | 0.392 | 0.656 (inactive) | 0.523 | -1.84 (inactive) | 1.33 (inactive) | -0.347 (inactive) | -1.62 (inactive) | 0.765 (inactive) | 0.604 (inactive) | -0.0523 | 0.245
9 | O=C(CS)NCCCCCNC(=O)[C@H]1C[C@H]2C(=O)N3CCC[C@H]3C(=O)N2[C@H]1c1ccc(O)cc1 | 0.931 | -0.172 | -0.0292 | 0.965 | -0.0858 | 1.89 | 0.797 (inactive) | 0.34 | -0.235 | 0.641 (inactive) | 0.743 | -1.04 (inactive) | 0.613 (inactive) | -0.581 (inactive) | -0.881 (inactive) | 1.2 (inactive) | 1.34 (inactive) | 1.09 | -0.02
